Measurements as given in PubChem BioAssay (NCI).
This is part of a sample that, as a whole, favours compounds with a hit. Of some 79,000 tested, about 15% had one in any assay. The source made the active and inactive calls. Cut-off read from the data, not from the text of the source: active = growth inhibition above about 70%; inactive = the rest.

How the values were obtained:
[1] = NCI Yeast Anticancer Drug Screen. Data for the rad52 strain (AID 147);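 note: 0% = growth of vehicle-treated control cultures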; details: S. cerevisiae rad52 mutant growth inhibition, active compounds read high
In short: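 Here a repair-compromised yeast strain receives each compound; its growth is then quantified and normalised to vehicle-only controls.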

[2] = NCI Yeast Anticancer Drug Screen. Data for the wt1 strain (AID 149);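 note: 0% = growth of vehicle-treated wt1 cultures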; details: S. cerevisiae wt1 strain (SPY 50644) growth inhibition, active compounds read high
In short: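 Compounds are added to wt1 yeast cultures. Growth is then measured. Inhibition is expressed relative to vehicle-treated controls.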

[3] = NCI Yeast Anticancer Drug Screen. Data for the rad50EPP+ strain (AID 151);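 note: 0% = growth of vehicle-treated control cultures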; details: S. cerevisiae rad50 mutant strain, active compounds read high
In short: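 Read-out is yeast growth inhibition relative to vehicle; cells used were the rad50EPP+ strain.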

[4] = NCI Yeast Anticancer Drug Screen. Data for the mgt1 strain (AID 153); details: S. cerevisiae mgt1 mutant growth inhibition, active compounds read high
In short: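 Measured: inhibition of mgt1 yeast growth by compound, normalized to vehicle-treated cultures.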

[5] = NCI Yeast Anticancer Drug Screen. Data for the rad50 strain (AID 155);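 note: 0% = growth of vehicle-only cultures of the same strain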; details: S. cerevisiae rad50 strain growth inhibition, active compounds read high
In short: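 Inhibition values express reduced yeast growth in compound-treated cultures relative to vehicle-treated controls.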

[6] = NCI Yeast Anticancer Drug Screen. Data for the mec2-1 strain (AID 157); details: S. cerevisiae mec2-1 strain, active compounds read high
In short: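 Using mec2-1 yeast: add compound, measure growth, express inhibition versus vehicle-treated cultures.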

[7] = NCI Yeast Anticancer Drug Screen. Data for the rad14 strain (AID 159);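 note: 0% = growth of vehicle-treated control cultures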; details: S. cerevisiae rad14 strain growth inhibition, active compounds read high
In short: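 A mutant yeast strain defective in DNA damage repair is treated with compound; inhibition of its growth is scored against untreated, vehicle-exposed cultures.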

[8] = NCI Yeast Anticancer Drug Screen. Data for the sgs1 mgt1 strain (AID 161);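 note: 0% = growth of cultures given vehicle only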; details: S. cerevisiae sgs1 mgt1 strain, active compounds read high
In short: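 This yeast growth screen uses a strain with defined DNA-repair lesions; compound-treated growth is compared with vehicle-treated growth.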

[9] = NCI Yeast Anticancer Drug Screen. Data for the CLN2oe strain (AID 163);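 note: 0% = growth of vehicle-only control cultures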; details: S. cerevisiae CLN2oe strain, active compounds read high
In short: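 Whole-cell yeast growth assay. A strain engineered for altered cell-cycle control received compound, and inhibition relative to vehicle-treated cultures was recorded.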

[10] = NCI Yeast Anticancer Drug Screen. Data for the cln2 rad14 strain (AID 165);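 note: 0% = growth equal to vehicle treated cultures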; details: S. cerevisiae cln2 rad14 strain, active compounds read high
In short: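 Yeast strain cln2 rad14, bearing defects in cell cycle control and DNA repair, serves as the test system; values reflect growth inhibition compared with vehicle.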

[11] = NCI Yeast Anticancer Drug Screen. Data for the bub3 strain (AID 167); details: S. cerevisiae bub3 mutant strain, active compounds read high
In short: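 Steps: expose the mutant yeast strain to compound; grow alongside vehicle-treated cultures; measure growth; express inhibition against the vehicle cultures.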

[12] = NCI Yeast Anticancer Drug Screen. Data for the wt2 strain (AID 169);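 note: 0% = growth of vehicle-treated yeast cultures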; details: S. cerevisiae wt2 strain growth inhibition, active compounds read high
In short: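 Treated yeast vs. vehicle-treated yeast: growth inhibition determined.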

[13] = NCI Yeast Anticancer Drug Screen. Data for the mlh1 strain (AID 171);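 note: 0% = growth of vehicle-treated control cultures of the same strain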; details: S. cerevisiae mlh1 strain growth inhibition, active compounds read high
In short: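 A yeast strain with a defined genetic lesion serves as the test organism. Cultures receive compound or vehicle, and growth is measured.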

[14] = NCI Yeast Anticancer Drug Screen. Data for the sgs1 strain (AID 173);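 note: 0% = growth of vehicle-only control cultures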; details: S. cerevisiae sgs1 mutant, active compounds read high
In short: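 A genetically defined yeast mutant is incubated with the test compound, and its growth is compared to that of the same strain given vehicle.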

[15] = NCI Yeast Anticancer Drug Screen. Data for the mlh1 rad18 strain (AID 175); details: S. cerevisiae mlh1 rad18 strain growth inhibition, active compounds read high
In short: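 Steps: expose repair-defective yeast to compound; measure growth; express inhibition against vehicle-treated controls.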

[16] = NCI Yeast Anticancer Drug Screen. Data for the rad18 strain (AID 177); details: S. cerevisiae rad18 mutant growth inhibition, active compounds read high
In short: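 Measured value is growth inhibition of a yeast strain bearing a DNA repair alteration, referenced to vehicle-treated cells.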

[17] = at 5.0 µM (retest, dose inferred, filed as 0.5)
[18] = at 50.0 µM (retest, dose inferred, filed as 5.0)

Measured: growth inhibition

CN(C)c1ccc(C2CC(C)(O)Oc3cc4c(cc32)OCO4)cc1 (stereo unspecified)
inactive: [1]; at 1.2 µM -1% | [1]; at 3.7 µM -1% | [1]; at 11.0 µM 10% | [1]; at 33.0 µM 28% | [2]; at 1.2 µM 0% | [2]; at 3.7 µM 5% | [2]; at 11.0 µM 1% | [2]; at 33.0 µM 1% | [2]; at 100.0 µM 7% | [3]; at 1.2 µM 2% | [3]; at 3.7 µM 4% | [3]; at 11.0 µM 20% | [3]; at 33.0 µM 36% | [3]; at 100.0 µM 59% | [4]; at 1.2 µM -2% | [4]; at 3.7 µM -3% | [4]; at 11.0 µM 0% | [4]; at 33.0 µM 4% | [4]; at 100.0 µM 48% | [5]; at 1.2 µM -1% | [5]; at 3.7 µM -2% | [5]; [17] 10% | [5]; at 11.0 µM 5% | [5]; at 33.0 µM 12% | [5]; at 50.0 µM 24.6% | [5]; at 100.0 µM 40% | [6]; at 1.2 µM -6% | [6]; at 3.7 µM 0% | [6]; [17] -20% | [6]; at 11.0 µM 2% | [6]; at 33.0 µM 4% | [6]; [18] 12% | [6]; at 50.0 µM 14.3% | [6]; at 100.0 µM 29% | [7]; at 1.2 µM -1% | [7]; at 3.7 µM 1% | [7]; at 11.0 µM 9% | [7]; at 33.0 µM 27% | [7]; at 100.0 µM 58% | [8]; [17] 2% | [8]; at 50.0 µM 34.7% | [9]; at 1.2 µM -5% | [9]; at 3.7 µM -16% | [9]; at 11.0 µM 4% | [9]; at 33.0 µM -3% | [9]; at 100.0 µM 16% | [10]; [17] 1% | [10]; [18] 37% | [10]; at 50.0 µM 21.3% | [11]; at 1.2 µM -5% | [11]; at 3.7 µM -3% | [11]; [17] 18% | [11]; at 11.0 µM 3% | [11]; at 33.0 µM 10% | [11]; at 50.0 µM 27.9% | [11]; at 100.0 µM 16% | [12]; at 1.2 µM -1% | [12]; at 3.7 µM -2% | [12]; at 11.0 µM -1% | [12]; at 33.0 µM 7% | [12]; at 100.0 µM 46% | [13]; at 1.2 µM -3% | [13]; at 3.7 µM 0% | [13]; at 11.0 µM 2% | [13]; at 33.0 µM 11% | [13]; at 100.0 µM 41% | [14]; at 1.2 µM -1% | [14]; at 3.7 µM 7% | [14]; at 11.0 µM 23% | [14]; at 33.0 µM 55% | [15]; [17] 23% | [15]; at 50.0 µM 43.5% | [16]; at 1.2 µM 24% | [16]; at 3.7 µM 57%
active: [1]; at 100.0 µM 70% | [5]; [18] 77% | [8]; [18] 83% | [11]; [18] 79% | [14]; at 100.0 µM 87% | [15]; [18] 93% | [16]; at 11.0 µM 89% | [16]; at 33.0 µM 92% | [16]; at 100.0 µM 95%

N#CC(C#N)=NNc1ccc(S(=O)(=O)O)cc1
active: [5]; [17] 85% | [5]; [18] 99% | [6]; [17] 93% | [6]; [18] 99% | [15]; [18] 100%
inactive: [1]; at 1.2 µM -6% | [1]; at 3.7 µM 3% | [1]; at 11.0 µM 4% | [1]; at 33.0 µM 14% | [1]; at 100.0 µM 4% | [2]; at 1.2 µM -19% | [2]; at 3.7 µM -18% | [2]; at 11.0 µM -19% | [2]; at 33.0 µM -14% | [2]; at 100.0 µM -3% | [3]; at 1.2 µM 2% | [3]; at 3.7 µM 2% | [3]; at 11.0 µM 19% | [3]; at 33.0 µM -4% | [3]; at 100.0 µM 9% | [4]; at 1.2 µM 3% | [4]; at 3.7 µM 1% | [4]; at 11.0 µM -3% | [4]; at 33.0 µM 7% | [4]; at 100.0 µM 9% | [5]; at 1.2 µM -20% | [5]; at 3.7 µM -27% | [5]; at 11.0 µM -25% | [5]; at 33.0 µM -26% | [5]; at 50.0 µM 19.3% | [5]; at 100.0 µM -9% | [6]; at 1.2 µM -20% | [6]; at 3.7 µM -22% | [6]; at 11.0 µM -29% | [6]; at 33.0 µM -24% | [6]; at 50.0 µM 17.7% | [6]; at 100.0 µM -28% | [7]; at 1.2 µM 11% | [7]; at 3.7 µM 13% | [7]; at 11.0 µM 3% | [7]; at 33.0 µM 2% | [7]; at 100.0 µM 23% | [8]; [17] -2% | [8]; [18] 32% | [8]; at 50.0 µM 22.8% | [9]; at 1.2 µM -17% | [9]; at 3.7 µM -12% | [9]; at 11.0 µM -11% | [9]; at 33.0 µM -19% | [9]; at 100.0 µM -24% | [10]; [17] 0% | [10]; [18] 23% | [10]; at 50.0 µM 17.9% | [11]; at 1.2 µM -30% | [11]; at 3.7 µM -29% | [11]; [17] 17% | [11]; at 11.0 µM -30% | [11]; at 33.0 µM -29% | [11]; [18] 28% | [11]; at 50.0 µM 24.1% | [11]; at 100.0 µM -26% | [12]; at 1.2 µM -15% | [12]; at 3.7 µM -18% | [12]; at 11.0 µM -6% | [12]; at 33.0 µM -17% | [12]; at 100.0 µM -7% | [13]; at 1.2 µM 3% | [13]; at 3.7 µM 5% | [13]; at 11.0 µM 5% | [13]; at 33.0 µM 11% | [13]; at 100.0 µM 41% | [14]; at 1.2 µM -8% | [14]; at 3.7 µM -9% | [14]; at 11.0 µM -7% | [14]; at 33.0 µM 10% | [14]; at 100.0 µM 11% | [15]; [17] 63% | [15]; at 50.0 µM 20.6% | [16]; at 1.2 µM 2% | [16]; at 3.7 µM -6% | [16]; at 11.0 µM 5% | [16]; at 33.0 µM 1% | [16]; at 100.0 µM 2%
